Experimental data taken from PubChem BioAssay (Tox21).
Records with an inconclusive call do not appear. The source made the active and inactive calls. The call rests on the fitted dose curve.

Each compound was assayed against Vitamin D3 receptor (Homo sapiens) (UniProt P11473) (assay: qHTS assay to identify small molecule agonists of the vitamin D receptor (VDR) signaling pathway (AID 743222)). Settings: HEK293T VDR-UAS-bla, beta-lactamase FRET ratio, 16 h; series mostly up to 63.5 µM.
Excerpt: National Center for Advancing Translational Sciences [NCATS]
NIH Chemical Genomics Center [NCGC]
U.S. Environmental Protection Agency [EPA]
National Institutes of Environmental Health Sciences [NIEHS]
National Toxicology Program [NTP]
U.S. Food and Drug Administration [FDA]
The vitamin D receptor (VDR), a member of nuclear hormone receptor superfamily, plays a critical role in calcium homeostasis and bone metabolism. It is also involved in cell differentiation and growth, and thrombogenicity.
Tox21 Assay Protocol Summary:
VDR-bla cells were dispensed at 2,000 cells/6 uL/well into black wall/clear-bottom 1536-well plates using a Multidrop Combi (Thermo Fisher Scientific, Waltham, MA) dispenser. After the assay plates were incubated at a 37C and 5% CO2 for 4 h, 23 nL of compounds dissolved in DMSO, positive controls or DMSO only was transferred to the assay plate by a Pintool station (Kalypsys, San Diego, CA). The plates were incubated at 37C and 5% CO2 for 16 h. After 1 uL of LiveBLAzerTM B/G FRET substrate was added using a Bioraptr Flying Reagent Dispenser (FRD) workstation (Beckman Coulter, Indianapolis, IN, USA), the plates were incubated at room temperature for 2 h, and fluorescence intensity was measured by an Envision plate reader (PerkinElmer, Shelton, CT).

Vitamin D3 receptor (Homo sapiens), sequence (P11473 whole entry, looked up): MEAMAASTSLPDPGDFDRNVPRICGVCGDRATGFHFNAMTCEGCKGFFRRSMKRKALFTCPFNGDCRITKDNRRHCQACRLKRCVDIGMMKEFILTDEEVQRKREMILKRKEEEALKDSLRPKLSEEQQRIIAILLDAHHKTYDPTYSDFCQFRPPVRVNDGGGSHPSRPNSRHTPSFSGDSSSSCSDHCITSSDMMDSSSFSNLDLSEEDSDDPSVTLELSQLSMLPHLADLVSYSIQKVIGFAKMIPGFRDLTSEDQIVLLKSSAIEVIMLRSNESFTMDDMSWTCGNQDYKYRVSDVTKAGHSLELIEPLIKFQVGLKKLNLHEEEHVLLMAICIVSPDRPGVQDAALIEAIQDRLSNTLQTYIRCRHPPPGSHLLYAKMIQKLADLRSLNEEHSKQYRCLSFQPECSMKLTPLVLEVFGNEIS

Row | Compound | outcome
1 | O=C(O)C(F)(F)C(F)(F)C(F)(F)C(F)(F)C(F)(F)F | inactive
2 | COC1CC(=C(c2cccs2)c2cccs2)C[N+](C)(C)C1 (stereo not given) | inactive
3 | CC(C)(C)CC(C)(C)c1ccc(O)cc1 | inactive
4 | CCCCCCCCCCCC[N+](C)(C)CCOc1ccccc1 | inactive
5 | Cc1cnc(C2=NC(C)(C(C)C)C(=O)N2)c(C(=O)O)c1 (stereo not given) | inactive
6 | COCc1cnc(C2=NC(C)(C(C)C)C(=O)N2)c(C(=O)O)c1 (stereo not given) | inactive
7 | CC(C)(C)OOC(C)(C)CCC(C)(C)OOC(C)(C)C | inactive
8 | CC[N+]1(CCOC(=O)C(O)(c2ccccc2)c2ccccc2)CCCCC1 | inactive
9 | CCC(C)(C)c1ccc(O)c(C(C)(C)CC)c1 | inactive
10 | CCOP(=O)(SC(C)CC)N1CCSC1=O (stereo not given) | inactive
11 | CCCBr | inactive
12 | C[C@H]1[C@@H]2Cc3ccc(O)cc3[C@@]1(C)CCN2C | inactive
13 | O=S(=O)(c1ccccc1)c1ccccc1 | inactive
14 | CCc1cnc(C2=NC(C)(C(C)C)C(=O)N2)c(C(=O)O)c1 (stereo not given) | inactive
15 | CCCCCCCCn1sccc1=O | inactive
16 | Clc1ccc(Cl)c(Cl)c1 | inactive
17 | O=C1NC(=O)C(=O)C(=O)N1 | inactive
18 | CC(C)(C)c1ccc(CCOc2ncnc3ccccc23)cc1 | inactive
19 | CC(=O)NNc1ccccc1 | inactive
20 | C=CCSSCC=C | inactive

Row | Compound | outcome
21 | Nc1cc(Cl)cc(C(=O)O)c1Cl | inactive
22 | c1ccc2c(c1)sc1ccccc12 | inactive
23 | COc1ccccc1N1CCNCC1 | inactive
24 | CC(O)CN1CCN(CC(=O)[O-])CCN(CC(=O)[O-])CCN(CC(=O)[O-])CC1.[Gd+3] (stereo not given) | inactive
25 | CN(C)C(=O)Nc1cccc(OC(=O)NC(C)(C)C)c1 | inactive
26 | Oc1cccc(Cl)c1 | inactive
27 | CCOP(=S)(OCC)Oc1ccc(S(C)=O)cc1 (stereo not given) | inactive
28 | C=CCc1ccc(OC(=O)Cc2ccccc2)c(OC)c1 | inactive
29 | CCCCC(CC)CO[N+](=O)[O-] (stereo not given) | inactive
30 | O=C(Cc1ccccc1)c1ccccc1 | inactive
31 | NCCc1cc(O)c(O)cc1O | inactive
32 | CCOC(=O)NC(O)C(Cl)(Cl)Cl (stereo not given) | inactive
33 | O=C(Cl)OCCOCCOC(=O)Cl | inactive
34 | c1ccc2c(c1)-c1cccc3cccc-2c13 | inactive
35 | O=C(NC(=O)c1cc(F)c(F)cc1Cl)Nc1cc(F)ccc1N1CCC(C(=O)O)CC1 | inactive
36 | CC(C)c1ccc(OP(=O)(Oc2ccc(C(C)C)cc2)Oc2ccc(C(C)C)cc2)cc1 | inactive
37 | CCCC[P+](CC)(CCCC)CCCC (tested in a mixture with another compound) | inactive
38 | NC(=O)CF | inactive
39 | FC(F)OC(F)(F)C(F)Cl (stereo not given) | inactive
40 | CC(C)C1(C)N=C(c2ncccc2C(=O)O)NC1=O (stereo not given) | inactive
